High-throughput results (PubChem)
Shown are actives, neighbours in structure and some others; about 3.9% of the full set was active somewhere.
PLCg1 inh – PLC-gamma1 (human) inhibition, primary screen | purified PLC-gamma1, fluorogenic substrate, fluorescence | AID 720700 | inhibition, % at 12.2 µM | actives 0.84% (n = 370,000) | P19174; in the data active = inhibition above about 9.5%
AHR act – activates the human aryl hydrocarbon receptor; activation, % at 5 µM; actives 2.5% (n = 320,000); AHR-responsive luciferase reporter cells, luminescence; in the data active = activation above about 47%
Target sequence (P35869 whole entry, looked up): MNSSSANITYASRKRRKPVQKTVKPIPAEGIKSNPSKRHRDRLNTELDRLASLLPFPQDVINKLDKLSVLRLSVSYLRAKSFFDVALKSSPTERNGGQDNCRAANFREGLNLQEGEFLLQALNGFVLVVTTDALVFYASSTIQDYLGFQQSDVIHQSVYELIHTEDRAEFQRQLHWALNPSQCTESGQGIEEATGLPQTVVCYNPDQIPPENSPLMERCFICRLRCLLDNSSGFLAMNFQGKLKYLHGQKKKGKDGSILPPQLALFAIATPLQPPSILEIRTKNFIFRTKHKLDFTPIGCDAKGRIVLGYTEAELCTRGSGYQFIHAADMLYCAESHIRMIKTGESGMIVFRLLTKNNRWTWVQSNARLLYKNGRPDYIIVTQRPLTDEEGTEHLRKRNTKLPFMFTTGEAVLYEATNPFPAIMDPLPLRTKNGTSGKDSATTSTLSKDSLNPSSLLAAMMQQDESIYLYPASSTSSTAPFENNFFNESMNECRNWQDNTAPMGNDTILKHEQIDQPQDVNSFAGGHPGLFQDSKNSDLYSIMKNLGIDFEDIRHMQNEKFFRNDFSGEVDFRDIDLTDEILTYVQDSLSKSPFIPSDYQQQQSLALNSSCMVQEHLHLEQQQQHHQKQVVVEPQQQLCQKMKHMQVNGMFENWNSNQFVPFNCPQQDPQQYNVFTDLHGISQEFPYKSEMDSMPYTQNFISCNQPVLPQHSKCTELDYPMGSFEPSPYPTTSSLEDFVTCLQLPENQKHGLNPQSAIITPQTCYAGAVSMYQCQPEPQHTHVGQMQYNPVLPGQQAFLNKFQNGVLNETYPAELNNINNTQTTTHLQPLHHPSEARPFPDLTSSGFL
HIF activator – HIF pathway transcriptional activation. U2OS HRE-luciferase reporter, luminescence; normalized: DMSO 0%, desferrioxamine 100%. activation, % at 7.5 µM (by protocol). AID 1910. actives 0.32% (n = 300,000);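 active = mean activation of at least 10% of the iron chelator positive control signal, with at least half of replicates also reaching 10%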
CR mimetic SO – yeast age-related superoxide inhibition as caloric restriction mimetic; actives 0.18% (n = 330,000); superoxide response (% of plate mean), % at 10 µM; AID 2690; S. cerevisiae aged cells, superoxide DHE fluorescence; hits give low values;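 active = superoxide response under a set limit, about three screen SD below normal, cut at about 65% in these data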;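 note: yeast aged for seven days with compound at 30 °C before DHE staining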
HGIII-sPLA2 inh – Inhibits HGIII-sPLA2 liposome hydrolysis, primary screen; Q9NZ20; QFRET BODIPY PC-A2 liposome hydrolysis, fluorescence; inhibition, % at 12.2 µM; actives 0.56% (n = 370,000); AID 743126;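 active = inhibition above mean plus 3 SD of compounds lying within the high and low control bounds, cut at about 19% in these data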
PLCb3 inh – PLC-beta3 (human) inhibition, primary screen. Q01970. Purified PLC-beta3, fluorogenic substrate, fluorescence. inhibition, % at 12.2 µM. actives 0.18% (n = 370,000). AID 720704; in the data active = inhibition above about 11%
Numbers stand for hits; i = inactive; nt = not tested or not shown.

SMILES	PLCg1 inh	AHR act	HIF activator	CR mimetic SO	HGIII-sPLA2 inh	PLCb3 inh
CCOc1ccccc1NC(=O)c1cc2c(C)nn(-c3ccccc3)c2s1	i	nt	nt	nt	i	i
Cc1ccc(Nc2nnc(SC/C(O)=C(\C#N)c3nc4ccccc4[nH]3)s2)c(C)c1	i	55.0	i	i	i	i
Cc1ccc(/C=N/NC(=O)CSc2nc3ccccc3c(=O)n2-c2ccccc2C)s1	i	i	i	i	i	i
O=C(Nc1ccccc1)Nc1cccc2ccccc12	i	i	i	i	i	i
O=C(O)c1ccccc1Nc1ccc([N+](=O)[O-])cc1C(=O)O	i	i	14	i	i	i
O=C(CN1CCCCCC1)Nc1cc(C(F)(F)F)ccc1Cl	i	i	i	i	i	i
O=C(NC(=S)Nc1ccccc1C(=O)O)c1cncc(Br)c1	i	i	i	i	i	i
COc1ccccc1N1CCN(Cc2cc(Br)c(O)c3ncccc23)CC1	i	i	12.5	i	i	i
CCCCN=C(N)NC(=O)c1ccccc1	i	nt	nt	nt	i	i
COc1cccc(/C=N/Nc2nnc(C)n2N)c1OCc1ccccc1Cl	i	57	i	i	i	i
C/C(=N/NC(=O)c1ccc2c(c1)OCO2)c1cccc([N+](=O)[O-])c1	i	i	i	i	i	i
CCS(=O)(=O)c1ccc(N=Nc2ccc(O)c3ncccc23)c(OC)c1	i	nt	i	nt	i	i
Cc1ccsc1CNC(=O)C1(C)CCN1C(=O)C(C)C (configuration not stated)	i	nt	nt	nt	i	i
CCOc1ccccc1NC(=O)CSc1nnc2ccc(-c3cccnc3)nn12	i	49.5	i	i	i	i
Cc1ccc(-n2c(SCC(=O)Nc3ccc(S(=O)(=O)Nc4nccs4)cc3)nnc2-c2cccs2)cc1	i	nt	nt	nt	i	i
Cc1oc(-c2ccc(Cl)cc2)cc1C(=O)/C(C#N)=C/Nc1cccc(OC(F)(F)F)c1	i	i	43.3	i	i	i
CCN(CC)c1ccc(/C=N/Nc2nc(C)cc(=O)[nH]2)c(O)c1	i	i	56.8	i	i	i
CCc1ccccc1NC(=O)NCc1ccc2c(c1)OCO2	i	68	i	i	i	i
COc1ccccc1C(=O)Nc1nnc(-c2ccc3c(c2)CCCC3)o1	i	51.7	i	i	i	i
COc1ccc(NC(=S)/N=C(\N)Nc2nc(C)c3ccccc3n2)cc1	i	65.5	i	i	i	i
Cc1cccc(COC(=O)C(Cc2ccccc2)NC(N)=O)c1 (configuration not stated)	i	i	i	i	i	i
O=C(NCc1ccccc1)[C@H]1CCCN1C(=O)[C@H]1CCCN1C(=O)c1ccc(F)cc1F	i	nt	nt	nt	i	i
COC(=O)[C@H]1C[C@@]2(n3ccc4ccccc43)c3ccccc3N(S(=O)(=O)c3ccccc3)[C@H]2N1	i	nt	nt	nt	i	i
CC(NC(=O)c1cccc(S(=O)(=O)N2CCN(C)CC2)c1)c1ccc(Cl)cc1Cl (configuration not stated)	i	i	i	i	i	i
Cc1cccc(N2Cc3ccc(Br)cc3C2)c1	i	48	i	i	i	i
SMILES	PLCg1 inh	AHR act	HIF activator	CR mimetic SO	HGIII-sPLA2 inh	PLCb3 inh
Cc1ccc(NC(=O)C2=C(C(=O)O)CCCC2)cc1F	i	i	i	i	i	i
Oc1c(N=Nc2ccc(F)cc2)ccc2ccccc12	i	73.3	i	i	i	i
O=C(NCc1ccncc1)C1COc2ccccc2O1 (configuration not stated)	i	i	i	i	i	i
CC(Sc1ccccc1F)C(=O)Nc1ccc2c(c1)OCCO2 (configuration not stated)	i	i	nt	i	i	i
Cc1cc(Nc2cccc([N+](=O)[O-])c2)c2ccccc2n1	i	i	i	i	i	i
Cc1cc2nc(-c3ccc(SCC(=O)NC(C)C)nc3)[nH]c2cc1C	nt	78	i	i	nt	nt
CCOC(=O)C(C(=O)OCC)N(C#N)c1nc(OC)nc(N(C)C)n1	i	i	i	i	i	i
COc1cc(/C=N/n2cnnc2)ccc1OCCOc1ccccc1	i	i	i	i	i	i
Cc1cccn2c(=O)c(C=O)c(N3CCCCC3)nc12	i	i	i	i	i	i
CN1C2=NCCN2C(=O)c2cc(Cl)ccc21	i	59	i	i	i	i
